Compounds with a hit are over-represented: about 3.5% of the library has one in this group of screens.
Tau fibril FP – tau fibrillization inhibition (FP); K18 P301L tau heparin fibrillization, Alexa594 FP, 6 h; Potency, µM (series often up to 57.7 µM), for the others: top-dose activity, negative = inhibition, actives largely listed as inhibitors; hit rate 0.39% among 280,000; AID 1468; further: nearly all actives have a fitted effect of over 55% in size
Target sequence (P10636 561-689 P618L limits assumed): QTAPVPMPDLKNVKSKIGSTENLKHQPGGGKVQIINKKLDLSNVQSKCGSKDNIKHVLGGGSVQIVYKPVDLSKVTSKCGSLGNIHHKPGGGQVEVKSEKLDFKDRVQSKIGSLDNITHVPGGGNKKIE
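K18 P301L tau (15 uM unlabeled/0.24 uM Alexa 594-labeled, final) + compound + heparin 20 uM final; 100 mM NaOAc pH 7; 6 hr 37 C; ThT 30 uM final added, 1 hr RT; FP ex 555/em 632 nm.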
TRb SRC2 PPI – inhibitors of human thyroid hormone receptor beta-SRC2 interaction; TRbeta-SRC2 peptide binding, fluorescence polarization; receptor liganded with 1 µM T3; Potency, µM (series often up to 106 µM), for inactives: at the top dose activity change, negative = inhibition, hits mostly inhibitors; hit rate 0.065% among 280,000; AID 1469;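 further: plate controls were bound peptide for no effect and peptide without receptor for full effect; nearly all actives have a fitted effect of over 50% in size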
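A fluorescence polarization screen tested compounds at multiple concentrations against complex formation between 0.6 uM TRb ligand-binding domain and 20 nM Texas Red SRC2 peptide, with 1 uM T3 present; readout after 5 hr.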
Tau fluor counter – counter-screen for tau fibril formation inhibitors | AID 1463 | tau K18 P301L Alexa594 fluorescence, heparin fibrillization | Potency, µM (series often up to 57.7 µM), for inactives: at the highest dose activity change, negative = decrease | hit rate 0.93% among 280,000; further: nearly all actives have a fitted effect of over 55% in size
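Human K18 P301L tau (15 uM unlabeled plus 0.24 uM Alexa 594-labeled, final) in 100 mM sodium acetate pH 7 was mixed with compound and 20 uM heparin and incubated 6 hr at 37 C.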
TexasRed fluor – alters Texas Red total fluorescence, flagging assay interference. TRb/SRC2 Texas Red total fluorescence interference. Potency, µM (highest dose often 106 µM), for the others: top-dose fluorescence change, negative = quenching. hit rate 0.29% among 280,000; active means well fitted curve in either direction with a large enough effect; inconclusive means small, poorly fitted or top-dose-only effect
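Human TRb ligand-binding domain at 0.6 uM with 20 nM Texas Red SRC2 peptide in Tris buffer containing 1 uM T3 and 5% DMSO, incubated with compound 5 h at ambient temperature. Total fluorescence (555/632 nm) calculated as parallel + 2 × perpendicular.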
KDM4E inh – blocks human JMJD2E demethylase activity. hit rate 1.6% among 230,000. AID 2147. B2RXH2. JMJD2E catalytic domain, FDH-coupled NADH fluorescence (FDH is formaldehyde dehydrogenase). Potency, µM (titrated, usually from 57.1 µM), for inactives: at the highest dose activity change, negative = inhibition, most hits filed as inhibitors; active means well fitted inhibition curve with a large enough effect, not every such curve was filed as active; inconclusive means small, poorly fitted or top-dose-only effect, or another doubt; inactive means no such curve, though single readings can be large or run the other way;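 further: 0% = wells with enzyme and -100% = buffer wells without enzyme; nearly all actives have a fitted effect of over 50% in size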
Target sequence (B2RXH2 1-337 limits assumed): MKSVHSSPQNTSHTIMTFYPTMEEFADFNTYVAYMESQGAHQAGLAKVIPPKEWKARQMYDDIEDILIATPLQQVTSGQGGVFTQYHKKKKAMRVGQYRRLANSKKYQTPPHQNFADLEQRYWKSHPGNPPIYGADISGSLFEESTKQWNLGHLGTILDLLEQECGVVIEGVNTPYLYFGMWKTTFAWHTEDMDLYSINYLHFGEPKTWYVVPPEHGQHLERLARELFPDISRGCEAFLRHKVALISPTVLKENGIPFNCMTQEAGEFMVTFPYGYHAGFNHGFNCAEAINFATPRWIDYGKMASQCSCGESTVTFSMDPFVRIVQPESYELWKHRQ
Tau fibril ThT – tau fibrillization inhibition (ThT binding) | AID 1460 | recombinant tau K18 P301L, heparin-induced fibrillization, ThT fluorescence | P10636 | Potency, µM (titrated, usually from 57.4 µM), without a hit: at the top dose activity, negative = inhibition, actives largely listed as inhibitors | hit rate 2.1% among 270,000; further: nearly all actives have a fitted effect of over 55% in size
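Using a mix of unlabeled (15 uM) and Alexa 594-labeled (0.24 uM) tau K18 P301L, heparin-triggered fibrillization over 6 hr at 37 C was scored by ThT fluorescence.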
The depositor's hits bear a star; ? = inconclusive; · = no result shown; ! = a repeat was not active; [ ] = dose if it differs, or a comment. Unless noted, the call rests on the fitted dose curve; in most records, active means well fitted curve in the direction sought with a large enough effect; inconclusive means small, poorly fitted or top-dose-only effect, or another doubt; inactive means no such curve, though single readings can be large; an effect the other way counts as inactive or inconclusive. Unless noted, on the % scale 0 is the no-effect control and ±100 the full control effect; potency means the concentration at half of the fitted maximal effect.

SMILES	Tau fibril FP	TRb SRC2 PPI	Tau fluor counter	TexasRed fluor	KDM4E inh	Tau fibril ThT
Cc1cc(C)n2nc(SCC(=O)Nc3ccccc3)nc2n1	0%	-2%	2%	-2%	-2%	-1%
CC1(C)CC(=O)C(=CN2CCOCC2)C(=O)C1	?	-13%	-24%	-3%	-3%	16µM*
COc1ccc(Nc2nc(-c3ccccc3)nc3ccccc23)c(OC)c1	8%	-1%	25µM*[quencher]	-3%	?	?
COc1ccc(N2C(=O)[C@@H]3[C@H](C2=O)[C@H]2c4ccccc4C=CN2[C@@H]3C(C)=O)cc1	?	-6%	-27%	0%	?	16µM*
CCO[C@H]1OC(C(=O)N2CCN(Cc3ccccc3)CC2)=C[C@@H](C2CCCCC2)[C@@H]1CCCO	13%	-8%	1%	-1%	-8%	-11%
COc1ccc(/C=N/OCC(=O)N=Nc2c(O)[nH]c3ccc(Br)cc23)cc1OC	?	1%	?	-9%	15%	18µM*
COc1cccc(CSc2nc3cc(C(=O)NC4CCCC4)ccc3c(=O)n2Cc2ccccc2)c1	?	-5%	-14%	-2%	·	-7%
CN(C)c1ccc(/C=N/NC(=O)COc2ccccc2)cc1	-1%	-6%	-17%	-2%	?	?
CCn1ncc(Br)c1C(=O)Nc1cc([N+](=O)[O-])ccc1C	1%	2%	-5%	0%	3%	-5%
CC(=O)Nc1ccc(-c2csc(NNC(=O)c3ccccc3)n2)cc1	-3%	8%	1%	-3%	5%	6%
CSC(=NC#N)N1CCN(c2ccc([N+](=O)[O-])cc2)CC1	0%	-4%	-21%	-1%	-20%	2µM*
COc1cccc(/C=C/C(=O)OCC(=O)NCC2CCCO2)c1OC (configuration not stated)	-5%	-17%[53 µM]	3%	71µM*[quencher]	1%	0%
O=C(c1ccccc1)c1c2c(cc3sc4ccccc4[n+]13)-c1cccc3cccc-2c13	?	-14%	?	19%	16µM*	6.3µM*
COc1ccccc1N(O)C1CC(=O)N(c2ccc(F)cc2)C1=O (configuration not stated)	?	?	16µM*[quencher]	-8%	?	14µM*
COc1ccc(OCc2nnc(NC(=O)Nc3ccc(F)cc3)s2)cc1	10µM*	-11%	-10%	0%	11%	6%
COc1cccc(NC(=O)c2ccc(-c3ccc([N+](=O)[O-])cc3)o2)c1	15%	3%	?	-1%	-9%	?
COc1cccc(Nc2nc(N)c([N+](=O)[O-])c(NCc3ccccc3)n2)c1	?	5%	16µM*[quencher]	-2%	-1%	?
Cc1cccc(C(=O)Oc2csc(=S)n2C(=O)c2cccc(C)c2)c1	-15%	-11%	-24%	-4%	?	13µM*
CC(C)N(C(=O)Cn1cnc2cc([N+](=O)[O-])ccc2c1=O)C(C)C	0%	3%	-19%	-2%	-22%	?
COC(=O)CCCC1=CC2=CC(=O)C(C)(OC(=O)c3cccs3)C(=O)C2=CN1C(CO)CO (configuration not stated)	-5%[11.6 µM]	9%[11.2 µM]	0%[11.6 µM]	-4%[11.2 µM]	-10%[11.4 µM]	-2%[11.5 µM]
COc1ccc(-c2nc(C#N)c(NCCc3ccccc3)o2)cc1OC	?	3%	16µM*[quencher]	-3%	?	?
COC(=O)c1ccc(NC(=O)CN(Cc2ccccc2)S(=O)(=O)c2ccc(C)cc2)cc1	-8%	1%	?	-2%	·	?
COC(=O)c1cc(OC)c(OC)cc1NC(=O)Nc1ccccc1F	2%	1%	-4%	0%	?	-2%
O=C(N/N=C1/C[C@@H](O)[C@@H](O)[C@@H]2[C@@H]3C(=O)N(Cc4ccc5c(c4)OCO5)C(=O)[C@H]3CC[C@H]12)OCc1ccccc1	-3%[11.6 µM]	-4%[11.2 µM]	-4%[11.6 µM]	-1%[11.2 µM]	·	-5%[11.5 µM]
CCOC(=O)c1c(NC(=O)c2ccccc2C)sc2c1CCCC2	?	-3%	-24%	3%	·	32µM*
SMILES	Tau fibril FP	TRb SRC2 PPI	Tau fluor counter	TexasRed fluor	KDM4E inh	Tau fibril ThT
CCN(c1ccccc1)S(=O)(=O)c1ccc(F)c(C(=O)Nc2ccc(C)cc2)c1	-9%	2%	-24%	-1%	·	5%
COc1ccc(N=Nc2n(C)c3ccccc3[n+]2C)cc1	?	-4%	?	4%	?	3.2µM*
CC1=C(/C=C/C(C)=C/C=C/C(C)=C\C(=O)O)C(C)(C)CCC1	-1%	22µM*!	0%	28µM*![fluorescent]	-2%	-10%
Fc1ccc(-c2cnn3c(-c4cccs4)ccnc23)cc1	-15%	-3%	-14%	1%	-2%	1.4µM*
COc1ccc(-c2csc(NC(=O)C3CC(=O)N(c4ccc5c(c4)OCCO5)C3)n2)cc1 (configuration not stated)	-6%	14%	?	-6%	-19%	?
CC(C)(C)c1ccc(C(=O)Nc2sc3c(c2C(=O)O)CCC3)cc1	-7%	-1%	?	-3%	?	14µM*
CCCNC(=O)COc1ccc(S(=O)(=O)Nc2ccc(C)cc2)cc1	-1%	12%	-10%	0%	-8%	-7%
CC(=O)c1c(C)[nH]c(C(=O)Nc2nc(-c3ccc(Cl)cc3)cs2)c1C	8%	-6%	-12%	-5%	-3%	-12%
Cc1ccc(NC(=S)NNC(=S)Nc2cccc(C(F)(F)F)c2)cc1	?	-6%	14µM*[quencher]	-1%	-19%	·
O=C1c2ccccc2C(=O)c2c(Nc3ccc(CCO)cc3)ccc(O)c21	?	5%	1.8µM*[quencher]	-7%	-26%	2.8µM*
O=C(N/N=C/c1ccc(-c2cccc(C(F)(F)F)c2)o1)c1ccccc1O	-11%	1%	-20%	-1%	?	-15%
O=C1C2C3C=CC(C3)C2C(=O)N1c1ccc2c(c1)OCO2 (configuration not stated)	?	4%	?	-6%	?	32µM*
O=c1oc2ccc3ccccc3c2cc1-c1nnc(-c2cccs2)o1	11%	-1%	-6%	-4%	?	?
Cc1ccc(OCC(=O)c2ccc(Cl)s2)c([N+](=O)[O-])n1	?	-5%	?	-2%	?	14µM*
COc1ccc(N2CCN(CCCNC(=O)c3cc(Nc4ccccc4OC)nc4ccccc34)CC2)cc1	-3%	-2%	8.9µM*[quencher]	0%	·	?
O=[N+]([O-])c1nn(-c2ccc3c(c2)OCCO3)n(O)c1=Nc1ccccc1	3%	1%	0%	0%	1%	4%
O=C1C(Cl)=C(N2CCCCC2)C(=O)N1Cc1ccccc1	-1%	3%[53 µM]	-2%	-1%[53 µM]	-10%	?
O=C(/C=C/c1ccc(O)cc1)c1ccc(NC2=C(N3CCCCC3)C(=O)c3ccccc3C2=O)cc1	?	11%	13µM*[quencher]	-24%	18µM*	7.9µM*
CCOC(=O)c1sc(=S)n(Cc2ccccc2)c1N	12%	2%	16µM*[quencher]	-2%	7%	-15%
O=C1C=C(NC2=CC3OC(c4ccccc4)OCC3OC2=O)CCC1 (configuration not stated)	?	-5%	-10%	-1%	6%	28µM*

Bioassay records from PubChem.
